Source: PubChem (Buhrlage Lab, Dana-Farber Cancer Institute and Novartis Institutes for BioMedical Research (Cambridge, Mass))
OTUD3 block = inhibitors of human OTUD3 deubiquitinase | OTU domain-containing protein 3 (Homo sapiens), Q5T2D3 | purified OTUD3, Ub-rhodamine fluorescence, 2 h | inhibition, % at 25 µM | actives 0.7% (n = 47,000) | AID 1645858, 2021
USP30 inh = inhibitors of human USP30 deubiquitinase | Ubiquitin carboxyl-terminal hydrolase 30 (Homo sapiens), Q70CQ3 | inhibition, % at 25 µM | purified USP30, Ub-rhodamine cleavage fluorescence | AID 1645860, 2021 | actives 5.3% (n = 47,000)
USP17 block = inhibitors of human USP17 deubiquitinase; Ubiquitin carboxyl-terminal hydrolase 17-like protein 5 (Homo sapiens), A8MUK1; purified USP17, Ub-rhodamine cleavage fluorescence, 3 h; inhibition, % at 50 µM; actives 6.5% (n = 47,000)
Target sequence (A8MUK1 whole entry, looked up): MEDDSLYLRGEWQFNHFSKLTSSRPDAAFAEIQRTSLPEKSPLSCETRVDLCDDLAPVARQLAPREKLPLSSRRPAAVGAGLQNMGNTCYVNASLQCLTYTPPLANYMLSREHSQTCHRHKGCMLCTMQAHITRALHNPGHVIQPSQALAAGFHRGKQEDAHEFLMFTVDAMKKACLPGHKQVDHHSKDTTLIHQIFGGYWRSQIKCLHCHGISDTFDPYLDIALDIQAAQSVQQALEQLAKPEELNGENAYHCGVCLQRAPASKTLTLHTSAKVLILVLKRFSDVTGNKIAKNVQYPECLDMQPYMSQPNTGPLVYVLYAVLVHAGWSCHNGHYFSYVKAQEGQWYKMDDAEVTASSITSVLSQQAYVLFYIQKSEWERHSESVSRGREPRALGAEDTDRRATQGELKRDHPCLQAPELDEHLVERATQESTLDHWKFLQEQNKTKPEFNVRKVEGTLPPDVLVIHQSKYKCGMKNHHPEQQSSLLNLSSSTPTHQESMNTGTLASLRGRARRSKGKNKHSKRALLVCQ
USP28 block = inhibitors of human USP28 deubiquitinase; Ubiquitin carboxyl-terminal hydrolase 28 (Homo sapiens), Q96RU2; purified USP28, Ub-rhodamine cleavage fluorescence, 30 min; inhibition, % at 25 µM; actives 3% (n = 47,000); AID 1645857, 2021
Each line names hits and unclear results; the compound was inactive in the other large screens. Shown are actives, neighbours in structure and some others; about 12% of the full set was active somewhere. No stated cut-off is given here; in the data, active means inhibition above about 30%; inactive means the rest.

COc1ccc(CC(=O)N2CCN(S(=O)(=O)c3ccc4c(c3)OCCCO4)CC2)cc1	none
COc1cccc(CNc2cc(C(C)C)nc3nc(-c4cccnc4)nn23)c1	USP17 block 35.3
COc1ccc(C(CNC(=O)Cn2cnc3ccccc3c2=O)N(C)C)cc1 (centres undefined)	none
O=C(CSc1n[nH]c(-c2ccccc2Cl)n1)Nc1ccc2c(c1)OCCO2	USP28 block 38
CN(C)c1ccc(C2CC(c3c(O)n(C)c(=O)[nH]c3=O)=Nc3ccccc3S2)cc1 (centres undefined)	USP17 block 65.2, USP28 block 51.5
Cc1cccc(NC(=O)Nc2nnc(CC(=O)NCc3ccccc3)s2)c1	USP17 block 73
CN1CCC(N(C2CCOCC2)S(=O)(=O)c2ccccc2)CC1	none
N#C/C(=C\c1ccc(C(F)(F)F)cc1)c1c[nH]c2ccccc12	USP17 block 32.3
CC(=O)Nc1ccc(C(=O)Nc2cc(-c3cccnc3)no2)cc1	none
CN(C)c1ccc(-c2noc(C(=O)NC3CC(C)(C)NC(C)(C)C3)n2)cc1	none
COc1ccc(COC(=O)NC2CCN(S(=O)(=O)c3ccc(OC)cc3)CC2)cc1	none
Cc1cc2nc(N(C)CC3COc4ccccc4O3)c3ccccc3n2n1 (centres undefined)	none
O=C(CSc1nc2ncc(Cl)cc2[nH]1)Nc1ccc(OCc2ccccc2)cc1	USP17 block 38
c1cncc(-c2nc(NCCN3CCOCC3)ncc2-c2ccc3c(c2)OCO3)c1	none
CCCn1c(=O)c2nscc2n(CC(=O)NCc2ccccc2)c1=O	none
Cc1ccc(NC(=O)N2C[C@@H]3C[C@H]2C[C@@H]3NC(=O)c2ccccc2)c(C)c1	none
Cc1ccc(C(=O)N2C[C@H](Oc3cccnc3)[C@H]3OCCC[C@H]32)s1	none
CC(c1cc2ccccc2o1)N(C)c1ncnc2sccc12 (centres undefined)	USP28 block 35
COCCNC(=O)[C@H](Cc1ccccc1)NC(=O)N1CCn2c1nc1ccccc12	none
COc1cc2c(=O)n(CCCC(=O)NCC3CCCO3)c(=O)n(CC(=O)NC3CCCCC3)c2cc1OC (centres undefined)	USP30 inh 33
COc1ccc(-c2cccc([C@H]3C[C@@H](NC(C)=O)[C@@H]4CCCC[C@H]4O3)c2)cc1	none
O=C1C=CC(=O)[C@@]23O[C@@]12C1(Oc2cccc4cccc(c24)O1)[C@@H]1O[C@@H]1[C@@H]3O	none
COc1ccc(CN2C(=O)CCC2(C)C(=O)NC2CCCC2)cc1 (centres undefined)	none
COc1ccc(OC)c(N(CC(=O)NC2CCCCC2)C(=O)CCC(=O)Nc2ccccn2)c1	USP30 inh 30
O=C(Nc1cc(F)c2nc(N3CCOCC3)ccc2c1)C1CC1	USP17 block 76.3
Cc1cccc(-c2nc3n(CC(=O)Nc4ccc(Cl)cc4)c(C)cc(=O)n3n2)c1	USP17 block 68.2
COc1ccc(CNC(=O)c2ccccc2N2C(=O)N3CCc4c([nH]c5ccc(OC)cc45)[C@@]3(C)C2=O)cc1	USP17 block 44.6
O=C1CN(C(=O)CC2CCCCC2)C(c2ccccc2)c2cc(Br)ccc2N1 (centres undefined)	USP30 inh 40.7
CCOC(=O)c1ccc2nc(N3C(=O)c4oc5ccccc5c(=O)c4C3c3ccco3)sc2c1 (centres undefined)	none
CC(=O)N1CCCC1c1nc2ccccc2n1CCOc1cccc(C)c1C (centres undefined)	none
COc1ccc(/C=C/C(=O)N2CCc3ccccc32)cc1S(=O)(=O)N1CCOCC1	OTUD3 block 54
O=C(c1cccc(-c2noc(-c3ccc(F)cc3)n2)c1)N1CCCC1	none
Cc1nc2sccn2c(=O)c1NC(=O)COc1ccc(Cl)cc1	none
COC(=O)c1ccc2c(=O)n(CCCCCC(=O)NCCc3ccccc3Cl)c(=O)[nH]c2c1	none
CN1CC(=O)N(C2CCNC2)Cc2c(NCc3ccc(Cl)cc3)ncnc21 (centres undefined)	USP28 block 31.5
COc1ccc(NC(=O)CCCCn2c(=O)[nH]c3ccccc3c2=O)cc1OC	none
O=C(Cn1cnc(-c2ccccc2)cc1=O)Nc1ccc(Oc2ccccc2)cc1	none
Cc1cc2cc(CNC(=O)c3ccccc3[N+](=O)[O-])ccc2[nH]1	USP17 block 39
O=C(Nc1ccccc1)c1ccc2c(c1)CC(c1ccccc1)OC2=O (centres undefined)	USP17 block 74
Cc1nc(N2CCCCC2)ncc1-c1cc(=O)[nH]c(Nc2nc(C)c3ccccc3n2)n1	USP30 inh 60, USP17 block 66
